Where a name gives a salt, the structure may show the parent alone. ± gives the standard deviation of the averaged measurements.
System: Klebsiella pneumoniae NCTC-13439
Assay: percent growth inhibition of drug + antibiotic vs DMSO control; higher = more growth inhibition
Conditions: antibiotic (0.125x MIC): tigecycline; 20 µM

| Structure (SMILES) | percent growth inhibition [%] |
| --- | --- |
| N=C(NCCCCCCNC(=N)NC(=N)Nc1ccc(Cl)cc1)NC(=N)Nc1ccc(Cl)cc1 [Chlorhexidine] | 100.14 ± 0.079 |
| NC1CCN(c2c(F)cc3c(=O)c(C(=O)O)cn(C4CC4)c3c2Cl)C1 (configuration not stated) [Clinafloxacin] | 96.8 ± 4.4 |
| CCN1CCN(c2cc3c(cc2F)c(=O)c(C(=O)O)cn3C2CC2)CC1 [Enrofloxacin] | 69.6 ± 9.7 |
| CC(=O)CCCCn1c(=O)c2c(ncn2C)n(C)c1=O [Pentoxifylline] | 4.32 ± 0.75 |
| COc1ccc(OC)c(C(O)CNC(=O)CN)c1 (configuration not stated) [Midodrine hydrochloride] | -2.55 ± 3.2 |
| C[C@H](N)[C@H](O)c1cccc(O)c1 [Metaraminol bitartrate] | -12.7 ± 7 |
| COc1c(N2C[C@@H]3CCCN[C@@H]3C2)c(F)cc2c(=O)c(C(=O)O)cn(C3CC3)c12 [Moxifloxacin] | 99.69 ± 0.6 |

From the supplement of paper PMC6658780
